In PubChem BioAssay (Tox21):
Records with an inconclusive call do not appear. Activity calls are given as the source filed them. Calls come from the whole dose curve; as a rule, active = well fitted activation curve with a large enough effect in the signal ratio in the repeat runs (not every such curve was filed as active); inconclusive = weak or mixed curves; inactive = flat fitted curve, though single readings scatter; the % refers to the signal ratio.

Experiment: qHTS assay to identify small molecule agonists of the hypoxia (HIF-1) signaling pathway (AID 1224846)
Conditions: HRE-bla ME-180 cells, beta-lactamase ratio, 17 h; series mostly up to 76.8 µM; activation: at the top concentration
Text: U.S. Tox21 Program National Center for Advancing Translational Sciences [NCATS] NIH Chemical Genomics Center [NCGC] U.S. Environmental Protection Agency [EPA] National Institutes of Environmental Health Sciences [NIEHS] National Toxicology Program [NTP] U.S. Food and Drug Administration [FDA] Tox21 Assay Overview: Hypoxia-inducible factor-1 (HIF-1) is the major hypoxia-regulated transcription factor that controls cellular responses to low oxygen concentration. HIF-1 is composed of two subunits: hypoxia responsive HIF-1-alpha and constitutively expressed HIF-1-beta, which is also known as aryl hydrocarbon receptor nuclear translocator. During hypoxic conditions, HIF-1-alpha heterodimerizes with HIF-1-beta and translocates into the nucleus where the HIF-1 complex binds to the hypoxia-response element (HRE) and activates expression of target genes such as VEGF (vascular endothelial growth factor). The HIF-1 pathway is essential to normal growth and development, and is involved in the pathophysiology of cancer, inflammation, and ischemia. Using a beta-lactamase reporter-gene under control of the hypoxia response element, a cell-based assay [CellSensor(TM) HRE-bla ME-180 from Life Technologies, Carlsbad, CA] was used to measure hypoxia-induced signaling. Tox21 10K library compounds were measured for their ability to induce the reporter gene activity.
Tox21 Assay Protocol Summary: HRE-bla ME-180 cells were dispensed at 2,000 cells per well in 6 uL of assay medium containing 0.5% dialyzed FBS into black wall/clear-bottom 1536-well plates using a Multidrop Combi (Thermo Scientific, Waltham, MA) dispenser. After the assay plates were incubated at 37C and 5% CO2 for 5 hrs, 23 nL of compounds dissolved in DMSO, positive controls or DMSO only was transferred to each well of the assay plate using a Pintool station (Kalypsys, San Diego, CA). The assay plates were incubated at 37C and 5% CO2 for 17 hrs. One uL of LiveBLAzerTM B/G FRET substrate (CCF4-AM) (Life Technologies) was added to each well using a Flying Reagent Dispenser (Aurora Discovery, San Diego, CA).
% is set by controls: 0 for no effect and ±100 for the full control effect.

Structure (SMILES)	activation
CC(=O)OCC(=O)[C@@]1(O)CC[C@H]2[C@@H]3CCC4=CC(=O)C=C[C@]4(C)[C@@]3(F)[C@@H](O)C[C@@]21C	-2.32% [at 35.5 µM] (inactive)
COC(=O)C(C)(C)C	1.91% (inactive)
CC(=O)Nc1cccc(N)c1	2.04% (inactive)
CCCCCCCCCCCCCCCCCCCl	0.175% [at 7.01 µM] (inactive)
O=C(O)c1ccccc1-n1cc(C(=O)O)c(=O)c2cc(Nc3c(F)cc(F)cc3Cl)c(Cl)cc21	-1.24% (inactive)
CCOc1cc(OCC)c(C(C)=O)cc1OCC	0.497% (inactive)
Nc1ccc(C(=O)Oc2ccccc2)c(O)c1	2.19% [at 35.5 µM] (inactive)
Cc1c(-c2cccnc2)c2ccccc2n1CCCCC(=O)O	0.662% (inactive)
Sc1nc(S)nc(S)n1	0.934% [at 35.5 µM] (inactive)
CCCCOC(=O)C(C)Oc1ccc(Oc2ccc(C(F)(F)F)cn2)cc1 (stereo not given)	0.0883% (inactive)
C1CCN(CN2CCCCC2)CC1	0.0343% (inactive)
CC(=O)S[C@H](C(=O)N[C@H]1Cc2ccccc2[C@H]2CCC[C@@H](C(=O)O)N2C1=O)C(C)C	-0.569% (inactive)
c1ccc(-c2ccc(-c3ccccc3)cc2)cc1	-1.07% [at 15.8 µM] (inactive)
Cc1cccc(C)c1NC(=O)CN1CCCC1	-1.34% [at 35.5 µM] (inactive)
C(/C=C/C=C/Nc1ccccc1)=Nc1ccccc1	-0.81% (inactive)
CC(C)C/C=C(\C=O)c1ccccc1	-0.544% (inactive)
C[C@H]1C[C@H]2[C@@H]3CCC4=CC(=O)C=C[C@]4(C)[C@@]3(F)[C@@H](O)C[C@]2(C)[C@@]1(O)C(=O)COP(=O)(O)O	-1.96% (inactive)
CC(C)=CCCC(C)C=O (stereo not given)	-1.02% (inactive)
CC1=CC(=C(c2ccc(N)cc2)c2ccc(N)cc2)C=CC1=N	0.607% [at 7.01 µM] (inactive)
CCC(CC)C(=O)O	0.331% (inactive)

Structure (SMILES)	activation
O=c1[nH]nc(-c2ccc([N+](=O)[O-])o2)o1	-0.0331% (inactive)
N#C[C@@H]1CC(F)(F)CN1C(=O)CNC1CC2CCC(C1)N2c1ncccn1 (stereo not given in full)	-0.705% (inactive)
CCCCCCCCCC(C)C=O (stereo not given)	1.27% (inactive)
O=[N+]([O-])c1cccc(I)c1	0.242% (inactive)
Cc1cc(C)n(CO)n1	0.714% (inactive)
SCCOCCOCCS	0.922% (inactive)
O=C(O)c1ccc2cc(O)ccc2c1	-0.202% (inactive)
Cc1cc(C)c(C)c(O)c1	-0.0915% (inactive)
C=CC(=O)OCCCCCCCCCC	0.799% (inactive)
COc1ccnc2c1CCCCC2S(=O)c1nc2ccccc2[nH]1 (stereo not given)	-0.442% [at 35.5 µM] (inactive)
Cc1nc2sccn2c(=O)c1CCN1CCC(=C(c2ccc(F)cc2)c2ccc(F)cc2)CC1	2.76% [at 35.5 µM] (inactive)
CCCCCCCCCCCCSC#N	-0.415% (inactive)
COC=O	-0.206% [at 7.01 µM] (inactive)
CCCC(=O)OCc1ccccc1	1.1% (inactive)
CO[C@@H]1[C@@H](O[C@@H]2O[C@H](C)[C@@H](O[C@H]3C[C@@](C)(O)[C@@H](O)[C@H](C)O3)[C@H](N(C)C)[C@H]2O)[C@@H](CC=O)C[C@@H](C)[C@@H](O[C@@H]2CC[C@H](N(C)C)[C@@H](C)O2)/C=C/C=C/C[C@@H](C)OC(=O)C[C@H]1OC(C)=O	0.524% [at 35.5 µM] (inactive)
O=C(Nc1ccc2c(c1)Cc1ccccc1-2)C(F)(F)F	1.84% (inactive)
O=c1[nH][nH]c2ccccc12	-0.427% (inactive)
OCCOc1cccc(OCCO)c1	-1.1% (inactive)
CC/C=C\CCO	0.199% (inactive)
c1ccc(CN(Cc2ccccc2)Cc2ccccc2)cc1	-0.204% (inactive)
